Measured values published in ChEMBL document CHEMBL2218924, “A broad activity screen in support of a chemogenomic map for kinase signalling research and drug discovery” (Biochem J, 2013).

Experiments:
[1] = target: Homeodomain-interacting protein kinase 3 (Homo sapiens) (UniProt Q9H422); conditions: at 10 µM
[2] = target: T1, Serine/threonine-protein kinase haspin (Homo sapiens) (UniProt Q8TF76); conditions: at 1 µM
T1 sequence (whole entry): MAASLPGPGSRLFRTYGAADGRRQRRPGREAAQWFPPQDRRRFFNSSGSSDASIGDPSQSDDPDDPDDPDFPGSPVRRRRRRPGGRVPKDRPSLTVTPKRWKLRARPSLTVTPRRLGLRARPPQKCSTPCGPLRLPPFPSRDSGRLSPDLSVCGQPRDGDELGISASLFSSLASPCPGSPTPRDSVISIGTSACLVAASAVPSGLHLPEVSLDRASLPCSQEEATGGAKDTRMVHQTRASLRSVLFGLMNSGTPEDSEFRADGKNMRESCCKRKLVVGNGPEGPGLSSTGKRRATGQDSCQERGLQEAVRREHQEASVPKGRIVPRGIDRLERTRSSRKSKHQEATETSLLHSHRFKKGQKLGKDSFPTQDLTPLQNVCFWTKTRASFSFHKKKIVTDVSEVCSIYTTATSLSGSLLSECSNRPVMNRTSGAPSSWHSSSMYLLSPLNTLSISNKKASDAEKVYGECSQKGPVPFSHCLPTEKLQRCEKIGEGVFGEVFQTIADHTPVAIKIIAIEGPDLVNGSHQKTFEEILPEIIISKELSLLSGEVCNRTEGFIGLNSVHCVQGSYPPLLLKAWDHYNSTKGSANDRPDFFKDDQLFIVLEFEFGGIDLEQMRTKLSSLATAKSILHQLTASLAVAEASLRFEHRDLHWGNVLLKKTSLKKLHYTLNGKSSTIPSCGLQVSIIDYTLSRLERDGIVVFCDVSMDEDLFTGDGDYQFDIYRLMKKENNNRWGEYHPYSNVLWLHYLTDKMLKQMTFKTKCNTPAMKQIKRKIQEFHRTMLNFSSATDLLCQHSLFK

[3] = target: T1, Serine/threonine-protein kinase haspin (Homo sapiens); conditions: at 10 µM
[4] = target: Tyrosine-protein kinase HCK (Homo sapiens) (UniProt P08631); conditions: at 1 µM
Chain of Tyrosine-protein kinase HCK (Homo sapiens) (P08631 2-526 limits assumed): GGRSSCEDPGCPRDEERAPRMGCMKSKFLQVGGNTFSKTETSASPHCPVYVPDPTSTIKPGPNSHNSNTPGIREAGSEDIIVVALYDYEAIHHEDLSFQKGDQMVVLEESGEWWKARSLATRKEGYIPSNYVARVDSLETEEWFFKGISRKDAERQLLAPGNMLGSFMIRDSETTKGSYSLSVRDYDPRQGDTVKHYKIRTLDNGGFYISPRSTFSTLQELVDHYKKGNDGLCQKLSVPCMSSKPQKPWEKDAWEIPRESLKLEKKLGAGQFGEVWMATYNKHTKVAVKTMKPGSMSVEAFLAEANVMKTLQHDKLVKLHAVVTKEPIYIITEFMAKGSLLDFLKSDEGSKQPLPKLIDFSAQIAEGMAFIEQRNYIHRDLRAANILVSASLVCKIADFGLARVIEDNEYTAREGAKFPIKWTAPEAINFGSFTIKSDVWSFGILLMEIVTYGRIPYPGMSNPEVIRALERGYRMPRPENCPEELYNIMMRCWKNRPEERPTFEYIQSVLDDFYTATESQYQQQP

[5] = target: Tyrosine-protein kinase HCK (Homo sapiens) (UniProt P08631); conditions: at 10 µM
[6] = target: Tyrosine-protein kinase HCK (Homo sapiens) (UniProt P08631); conditions: at 1 µM; remark: listed apart in the source
[7] = target: Tyrosine-protein kinase HCK (Homo sapiens) (UniProt P08631); conditions: at 10 µM; remark: listed apart in the source
[8] = target: Insulin-like growth factor 1 receptor (Homo sapiens) (UniProt P08069); conditions: at 1 µM
Chain of Insulin-like growth factor 1 receptor (Homo sapiens) (P08069 31-736 limits assumed): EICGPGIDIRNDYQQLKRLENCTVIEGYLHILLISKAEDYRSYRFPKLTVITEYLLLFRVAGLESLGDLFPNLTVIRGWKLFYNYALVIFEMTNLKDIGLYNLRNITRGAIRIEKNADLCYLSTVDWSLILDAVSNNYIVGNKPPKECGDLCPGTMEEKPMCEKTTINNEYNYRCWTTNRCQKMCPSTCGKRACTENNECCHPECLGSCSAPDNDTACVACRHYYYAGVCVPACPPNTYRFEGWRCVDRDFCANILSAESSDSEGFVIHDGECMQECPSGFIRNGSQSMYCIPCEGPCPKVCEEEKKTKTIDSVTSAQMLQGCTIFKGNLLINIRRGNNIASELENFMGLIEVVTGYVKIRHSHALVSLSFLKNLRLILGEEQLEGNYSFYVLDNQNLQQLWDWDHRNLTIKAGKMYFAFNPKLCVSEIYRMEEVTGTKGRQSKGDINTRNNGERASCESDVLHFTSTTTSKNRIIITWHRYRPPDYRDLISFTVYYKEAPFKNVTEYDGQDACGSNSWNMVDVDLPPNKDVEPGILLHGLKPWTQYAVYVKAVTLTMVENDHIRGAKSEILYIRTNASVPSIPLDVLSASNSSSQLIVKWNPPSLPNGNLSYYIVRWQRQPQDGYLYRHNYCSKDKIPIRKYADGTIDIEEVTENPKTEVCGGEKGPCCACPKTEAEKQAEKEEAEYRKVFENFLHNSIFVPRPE
Chain of Insulin-like growth factor 1 receptor (Homo sapiens) (P08069 741-1367 limits assumed): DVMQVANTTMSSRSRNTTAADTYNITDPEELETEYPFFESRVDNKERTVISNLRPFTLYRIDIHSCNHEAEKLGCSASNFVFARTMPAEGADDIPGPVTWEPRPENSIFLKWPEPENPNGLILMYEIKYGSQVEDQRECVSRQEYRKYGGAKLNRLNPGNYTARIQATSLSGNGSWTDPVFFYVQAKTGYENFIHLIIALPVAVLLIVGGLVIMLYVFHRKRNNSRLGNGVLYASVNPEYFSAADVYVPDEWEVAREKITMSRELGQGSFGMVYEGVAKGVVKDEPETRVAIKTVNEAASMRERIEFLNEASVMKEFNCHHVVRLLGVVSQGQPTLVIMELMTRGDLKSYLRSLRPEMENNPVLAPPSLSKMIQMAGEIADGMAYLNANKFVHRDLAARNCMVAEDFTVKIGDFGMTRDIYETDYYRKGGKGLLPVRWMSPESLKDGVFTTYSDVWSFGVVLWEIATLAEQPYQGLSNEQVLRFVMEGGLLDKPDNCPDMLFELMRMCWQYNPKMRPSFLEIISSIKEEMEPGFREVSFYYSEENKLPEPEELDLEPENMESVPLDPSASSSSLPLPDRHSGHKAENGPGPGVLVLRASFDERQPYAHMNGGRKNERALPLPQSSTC

[9] = target: Insulin-like growth factor 1 receptor (Homo sapiens) (UniProt P08069); conditions: at 10 µM
[10] = target: T2, Protein kinase C zeta type (Homo sapiens) (UniProt Q05513); conditions: at 10 µM
T2 sequence (whole entry): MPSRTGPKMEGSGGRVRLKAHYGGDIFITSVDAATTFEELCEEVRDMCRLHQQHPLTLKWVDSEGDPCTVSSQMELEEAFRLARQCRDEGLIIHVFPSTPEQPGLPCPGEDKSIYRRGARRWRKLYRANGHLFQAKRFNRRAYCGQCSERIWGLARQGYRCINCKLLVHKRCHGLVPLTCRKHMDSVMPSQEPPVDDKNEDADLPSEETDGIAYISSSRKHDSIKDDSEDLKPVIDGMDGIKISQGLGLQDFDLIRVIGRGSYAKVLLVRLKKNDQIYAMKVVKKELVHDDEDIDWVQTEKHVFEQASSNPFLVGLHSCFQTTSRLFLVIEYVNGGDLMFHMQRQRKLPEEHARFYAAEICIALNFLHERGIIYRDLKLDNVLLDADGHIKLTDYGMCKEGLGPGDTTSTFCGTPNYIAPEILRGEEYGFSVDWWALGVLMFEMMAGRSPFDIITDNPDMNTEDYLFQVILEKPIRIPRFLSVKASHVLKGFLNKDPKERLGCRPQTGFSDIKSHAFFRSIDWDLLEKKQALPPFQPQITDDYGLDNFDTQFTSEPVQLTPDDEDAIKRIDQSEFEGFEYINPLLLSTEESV

[11] = target: Protein kinase C eta type (Homo sapiens) (UniProt P24723); conditions: at 1 µM
Chain of Protein kinase C eta type (Homo sapiens) (P24723 whole entry): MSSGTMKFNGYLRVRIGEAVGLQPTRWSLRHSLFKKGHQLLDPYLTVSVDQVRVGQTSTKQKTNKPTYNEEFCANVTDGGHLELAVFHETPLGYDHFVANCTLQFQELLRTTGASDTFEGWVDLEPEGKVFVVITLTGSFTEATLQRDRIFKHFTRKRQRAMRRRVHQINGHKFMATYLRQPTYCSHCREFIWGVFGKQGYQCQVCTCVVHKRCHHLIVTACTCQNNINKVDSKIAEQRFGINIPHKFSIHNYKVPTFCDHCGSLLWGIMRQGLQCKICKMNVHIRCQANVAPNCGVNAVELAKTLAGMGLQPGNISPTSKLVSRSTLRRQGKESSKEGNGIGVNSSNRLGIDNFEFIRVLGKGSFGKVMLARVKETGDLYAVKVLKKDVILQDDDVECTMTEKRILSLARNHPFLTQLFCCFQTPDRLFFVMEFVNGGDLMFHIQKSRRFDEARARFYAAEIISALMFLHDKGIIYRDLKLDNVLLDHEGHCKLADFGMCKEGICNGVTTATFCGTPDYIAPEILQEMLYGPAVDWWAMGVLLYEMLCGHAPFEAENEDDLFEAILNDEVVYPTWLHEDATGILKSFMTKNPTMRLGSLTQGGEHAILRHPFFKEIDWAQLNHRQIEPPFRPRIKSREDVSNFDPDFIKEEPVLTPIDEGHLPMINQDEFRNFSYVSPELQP

[12] = target: Protein kinase C eta type (Homo sapiens) (UniProt P24723); conditions: at 10 µM
[13] = target: Protein kinase C theta type (Homo sapiens) (UniProt Q04759); conditions: at 1 µM
Chain of Protein kinase C theta type (Homo sapiens) (Q04759 whole entry, looked up): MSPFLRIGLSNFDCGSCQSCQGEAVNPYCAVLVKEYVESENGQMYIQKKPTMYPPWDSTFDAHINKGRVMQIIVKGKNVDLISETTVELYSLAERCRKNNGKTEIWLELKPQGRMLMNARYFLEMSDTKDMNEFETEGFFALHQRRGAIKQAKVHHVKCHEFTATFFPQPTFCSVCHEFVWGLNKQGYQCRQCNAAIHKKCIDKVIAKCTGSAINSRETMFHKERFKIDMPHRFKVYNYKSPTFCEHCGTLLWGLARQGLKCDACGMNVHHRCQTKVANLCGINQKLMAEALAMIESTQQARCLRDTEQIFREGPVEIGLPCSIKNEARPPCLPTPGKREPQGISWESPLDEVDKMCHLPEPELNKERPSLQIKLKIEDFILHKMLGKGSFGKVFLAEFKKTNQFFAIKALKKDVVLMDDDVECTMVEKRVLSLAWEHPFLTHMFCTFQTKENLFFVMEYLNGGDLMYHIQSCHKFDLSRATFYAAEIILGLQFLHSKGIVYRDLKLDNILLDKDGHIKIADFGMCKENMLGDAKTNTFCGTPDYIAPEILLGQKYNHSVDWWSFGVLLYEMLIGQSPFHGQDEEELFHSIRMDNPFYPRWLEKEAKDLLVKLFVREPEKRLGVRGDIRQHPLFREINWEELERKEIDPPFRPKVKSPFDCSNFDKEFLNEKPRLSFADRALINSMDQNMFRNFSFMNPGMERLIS

[14] = target: Protein kinase C theta type (Homo sapiens) (UniProt Q04759); conditions: at 10 µM
[15] = target: T3, Protein kinase C iota type (Homo sapiens) (UniProt P41743); conditions: at 1 µM
T3 sequence (whole entry): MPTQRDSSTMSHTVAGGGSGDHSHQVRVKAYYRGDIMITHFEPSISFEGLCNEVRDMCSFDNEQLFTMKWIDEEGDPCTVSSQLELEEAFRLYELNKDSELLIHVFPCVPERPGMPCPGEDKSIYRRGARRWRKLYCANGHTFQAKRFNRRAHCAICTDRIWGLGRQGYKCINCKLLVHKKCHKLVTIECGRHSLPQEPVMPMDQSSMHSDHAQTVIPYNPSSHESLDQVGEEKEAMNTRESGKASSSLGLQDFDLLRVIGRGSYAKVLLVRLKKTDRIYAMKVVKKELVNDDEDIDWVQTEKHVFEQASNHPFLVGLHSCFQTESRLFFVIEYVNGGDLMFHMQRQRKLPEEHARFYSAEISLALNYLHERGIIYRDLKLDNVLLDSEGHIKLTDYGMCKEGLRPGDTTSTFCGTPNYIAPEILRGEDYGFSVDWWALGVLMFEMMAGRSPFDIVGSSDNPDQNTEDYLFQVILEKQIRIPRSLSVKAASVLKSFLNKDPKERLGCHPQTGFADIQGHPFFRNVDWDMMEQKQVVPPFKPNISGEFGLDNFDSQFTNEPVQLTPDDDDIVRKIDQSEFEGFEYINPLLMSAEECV

[16] = target: T3, Protein kinase C iota type (Homo sapiens); conditions: at 10 µM
[17] = target: T4, Serine/threonine-protein kinase D1 (Homo sapiens) (UniProt Q15139); conditions: at 1 µM
T4 sequence (whole entry): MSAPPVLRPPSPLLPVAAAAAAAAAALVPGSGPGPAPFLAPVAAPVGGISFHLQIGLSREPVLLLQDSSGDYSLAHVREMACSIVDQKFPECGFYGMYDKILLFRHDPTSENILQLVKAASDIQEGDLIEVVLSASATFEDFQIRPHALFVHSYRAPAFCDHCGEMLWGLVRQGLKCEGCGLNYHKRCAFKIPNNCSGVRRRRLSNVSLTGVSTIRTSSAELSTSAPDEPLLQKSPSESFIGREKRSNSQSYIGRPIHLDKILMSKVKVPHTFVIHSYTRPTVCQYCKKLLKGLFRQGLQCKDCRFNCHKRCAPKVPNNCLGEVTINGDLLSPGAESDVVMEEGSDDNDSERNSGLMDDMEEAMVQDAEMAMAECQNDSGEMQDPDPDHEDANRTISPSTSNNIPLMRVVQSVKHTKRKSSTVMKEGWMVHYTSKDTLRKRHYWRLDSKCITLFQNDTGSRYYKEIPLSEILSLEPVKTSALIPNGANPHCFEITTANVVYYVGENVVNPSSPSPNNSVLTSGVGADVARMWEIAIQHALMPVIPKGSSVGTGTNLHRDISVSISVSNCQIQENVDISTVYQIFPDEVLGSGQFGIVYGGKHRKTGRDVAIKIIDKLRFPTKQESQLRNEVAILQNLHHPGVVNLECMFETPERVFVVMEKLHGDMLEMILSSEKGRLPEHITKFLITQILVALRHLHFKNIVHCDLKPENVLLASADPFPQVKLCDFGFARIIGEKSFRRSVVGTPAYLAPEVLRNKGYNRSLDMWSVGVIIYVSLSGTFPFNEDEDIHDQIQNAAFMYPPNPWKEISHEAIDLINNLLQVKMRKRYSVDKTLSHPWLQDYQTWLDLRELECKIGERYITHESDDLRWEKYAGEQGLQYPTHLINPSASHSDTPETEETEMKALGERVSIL

[18] = target: T4, Serine/threonine-protein kinase D1 (Homo sapiens); conditions: at 10 µM
[19] = target: T5, Serine/threonine-protein kinase D2 (Homo sapiens) (UniProt Q9BZL6); conditions: at 1 µM
T5 sequence (whole entry): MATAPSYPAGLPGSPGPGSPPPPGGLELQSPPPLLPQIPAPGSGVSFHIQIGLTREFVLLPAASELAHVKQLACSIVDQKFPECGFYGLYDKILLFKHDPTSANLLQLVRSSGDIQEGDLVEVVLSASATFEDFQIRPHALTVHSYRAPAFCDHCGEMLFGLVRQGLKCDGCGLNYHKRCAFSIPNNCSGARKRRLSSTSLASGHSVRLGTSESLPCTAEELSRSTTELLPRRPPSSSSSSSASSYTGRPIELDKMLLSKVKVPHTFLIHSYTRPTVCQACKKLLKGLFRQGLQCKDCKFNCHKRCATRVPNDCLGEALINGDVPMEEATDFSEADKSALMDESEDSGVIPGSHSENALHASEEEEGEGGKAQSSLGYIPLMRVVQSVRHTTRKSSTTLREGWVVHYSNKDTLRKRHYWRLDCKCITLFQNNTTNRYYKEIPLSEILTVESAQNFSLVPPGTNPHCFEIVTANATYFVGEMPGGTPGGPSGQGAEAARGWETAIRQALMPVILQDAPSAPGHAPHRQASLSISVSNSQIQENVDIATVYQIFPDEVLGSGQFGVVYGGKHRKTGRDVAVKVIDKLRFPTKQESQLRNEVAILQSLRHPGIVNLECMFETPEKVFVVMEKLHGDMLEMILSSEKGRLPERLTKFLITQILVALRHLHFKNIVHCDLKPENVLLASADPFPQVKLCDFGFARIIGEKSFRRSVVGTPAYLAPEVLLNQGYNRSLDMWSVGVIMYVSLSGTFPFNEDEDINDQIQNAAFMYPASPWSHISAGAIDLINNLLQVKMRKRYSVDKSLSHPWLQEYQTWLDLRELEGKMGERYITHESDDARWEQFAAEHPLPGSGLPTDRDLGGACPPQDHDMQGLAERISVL

[20] = target: T5, Serine/threonine-protein kinase D2 (Homo sapiens); conditions: at 10 µM

Chain of Homeodomain-interacting protein kinase 3 (Homo sapiens) (Q9H422 whole entry, looked up): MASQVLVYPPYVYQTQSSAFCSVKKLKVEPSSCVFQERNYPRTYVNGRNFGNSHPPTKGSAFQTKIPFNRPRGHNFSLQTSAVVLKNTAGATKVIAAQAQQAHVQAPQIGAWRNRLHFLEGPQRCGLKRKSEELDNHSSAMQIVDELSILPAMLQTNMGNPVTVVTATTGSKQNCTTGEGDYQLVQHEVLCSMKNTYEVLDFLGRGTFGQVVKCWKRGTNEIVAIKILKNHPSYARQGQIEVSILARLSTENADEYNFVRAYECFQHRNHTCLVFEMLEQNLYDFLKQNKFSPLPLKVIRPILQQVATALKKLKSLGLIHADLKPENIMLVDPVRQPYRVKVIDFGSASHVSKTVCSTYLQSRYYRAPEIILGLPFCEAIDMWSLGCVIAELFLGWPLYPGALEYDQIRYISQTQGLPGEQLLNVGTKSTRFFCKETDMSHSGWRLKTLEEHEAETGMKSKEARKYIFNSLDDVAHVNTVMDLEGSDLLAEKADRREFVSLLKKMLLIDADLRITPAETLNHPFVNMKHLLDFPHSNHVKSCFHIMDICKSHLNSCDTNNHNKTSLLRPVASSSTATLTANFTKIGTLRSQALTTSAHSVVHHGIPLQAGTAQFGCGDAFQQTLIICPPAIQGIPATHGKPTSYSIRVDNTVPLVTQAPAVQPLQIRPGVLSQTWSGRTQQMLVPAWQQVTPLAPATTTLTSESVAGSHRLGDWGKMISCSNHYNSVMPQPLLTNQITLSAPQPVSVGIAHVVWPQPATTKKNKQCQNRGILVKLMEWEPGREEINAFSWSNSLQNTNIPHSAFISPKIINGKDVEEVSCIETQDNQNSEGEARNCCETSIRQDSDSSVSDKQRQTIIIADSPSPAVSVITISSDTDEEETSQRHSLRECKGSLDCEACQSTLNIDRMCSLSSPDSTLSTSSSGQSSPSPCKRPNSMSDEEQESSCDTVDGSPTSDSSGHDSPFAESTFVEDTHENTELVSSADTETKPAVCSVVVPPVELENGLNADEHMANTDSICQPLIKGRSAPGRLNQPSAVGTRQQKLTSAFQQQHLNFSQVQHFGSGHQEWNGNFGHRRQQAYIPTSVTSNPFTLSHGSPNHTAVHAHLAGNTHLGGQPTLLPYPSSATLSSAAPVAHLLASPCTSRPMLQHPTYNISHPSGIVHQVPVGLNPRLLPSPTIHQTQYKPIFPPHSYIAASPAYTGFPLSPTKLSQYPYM

| Structure (SMILES) | residual activity [1] | residual activity [2] | residual activity [3] | residual activity [4] | residual activity [5] | residual activity [6] | residual activity [7] | residual activity [8] | residual activity [9] | residual activity [10] | residual activity [11] | residual activity [12] | residual activity [13] | residual activity [14] | residual activity [15] | residual activity [16] | residual activity [17] | residual activity [18] | residual activity [19] | residual activity [20] |
| --- | --- | --- | --- | --- | --- | --- | --- | --- | --- | --- | --- | --- | --- | --- | --- | --- | --- | --- | --- | --- |
| Cc1nc2cc3nc(-c4cccs4)cnc3cc2n1C | 97% | 123% | 79% | 92% | 67% | 90% | 34% | 141% | 61% | 109% | 107% | 111% | 110% | 110% | 97% (inactive) | 99% | 94% | 95% | 96% | 105% |
| O=C(Nc1cccc(Nc2cc(Nc3cccc(C(F)(F)F)c3)ncn2)c1)C1CC1 | 102% | 110% | 82% | 96% | 52% | 98% | 83% | 141% | 115% | 87% | 117% | 87% | – | 80% | 97% (inactive) | 111% | 99% | 88% | 107% | 110% |
| COc1cc2ncnc(Nc3ccc(NC(=O)c4ccccc4)cc3)c2cc1OC | 90% | 92% | 59% | 69% | 20% | 100% | 60% | – | 135% | 103% | 137% | 95% | – | 101% | 101% (inactive) | 66% | – | 88% | 100% | 106% |
| C[C@@H](N)[C@H]1CC[C@H](C(=O)Nc2ccncc2)CC1 | 95% | 109% | 97% | – | 94% | 91% | 97% | 111% | 109% | 76% | 26% | 5% | 63% | 17% | 101% (inactive) | 93% | 100% | – | – | 112% |
| Cc1cc2ncc(-c3ccccc3)nc2cc1C | 107% | 87% | 83% | 68% | 55% | 105% | 99% | 131% | 144% | 104% | 107% | 84% | 110% | 102% | 83% (inactive) | 78% | – | – | 104% | 110% |
| COc1ccc(S(=O)(=O)N(CCO)c2ccccc2CN(C)C/C=C/c2ccc(Cl)cc2)cc1 | 102% | 82% | 49% | 87% | 45% | 98% | 90% | 121% | 114% | – | 78% | 89% | 89% | 93% | 117% (inactive) | 110% | 83% | 77% | 102% | 99% |
| Cc1cccc(-c2[nH]c(C(C)(C)C)nc2-c2ccc3c(c2)OCO3)n1 | – | 92% | 75% | 94% | 79% | 102% | 99% | – | – | – | 84% | 80% | 96% | 95% | 85% (inactive) | 76% | – | 72% | 103% | 106% |
| O=[N+]([O-])c1ccc(-c2nc(-c3ccc(F)cc3)c(-c3ccncc3)[nH]2)cc1 | 109% | 86% | 77% | 77% | 29% | 97% | 97% | 114% | 141% | 103% | 95% | 68% | 91% | 68% | 110% (inactive) | 109% | 64% | 52% | 100% | 94% |
| O=C1NC(=O)c2c1c1c3ccccc3[nH]c1c1[nH]c3cc(Br)ccc3c21 | 89% | 99% | 72% | 69% | 56% | 97% | 78% | 87% | 91% | 88% | 72% | 89% | 80% | 91% | 102% (inactive) | – | 111% | 72% | 103% | 90% |
